Assay results from the supplement of paper PMC5940239.

test system: Madurella mycetomatis MM55; test: percent growth relative to solvent control; higher = less inhibition, active = 20 or less; conditions: 100 µM; 7 days

SMILES | percent growth
Cc1nnc(NC(=O)c2cn(-c3ccccc3)nc2-c2ccccc2C)o1 | 92.6% (inactive)
CC1CC1C(=O)NC1CCN(CC2(c3ccccc3)CCCCC2)CC1 (stereo not drawn) | 92.9% (inactive)
CCc1cc(=O)n(C)c(SC(C)C(=O)Nc2ccc(F)cc2)n1 (stereo not drawn) | 61.1% (inactive)
CNC1C(OC2C(OC3C(O)C(O)C(NC(=N)N)C(O)C3NC(=N)N)OC(C)C2(O)C=O)OC(CO)C(O)C1O (stereo not drawn) | 119% (inactive)
O=C1Nc2ccc(Br)cc2C12NCCc1c2[nH]c2ccccc12 (stereo not drawn) | 63.6% (inactive)
COc1ccc(Nc2ccccc2NC(=O)c2ccc(O)nc2)cc1 | 85.8% (inactive)
COc1ccccc1C(C)NCC(=O)Nc1cc(C(F)(F)F)ccc1Cl (stereo not drawn) | 28.7% (inactive)
Nc1ncnc2[nH]nc(Cc3cccc4ccccc34)c12 | 118% (inactive)
COc1ccc2nc(C)cc(OCC(=O)Nc3ccccc3OC)c2c1 | 72.5% (inactive)
Nc1ncc(Br)cc1-c1nc2cc(Cl)cnc2[nH]1 | 105% (inactive)
O=C(NC1CC1)c1ccc(CSCc2ccccc2Cl)o1 | 41.5% (inactive)
FC(F)(F)c1ccc(N(c2cccnc2)C2CCN(c3ccc(C(F)(F)F)cn3)CC2)cc1 | 59.5% (inactive)
Cc1cc(O)nc(-n2nc(C)cc2C)n1 | 66.4% (inactive)
O=C(Nc1cccnc1)c1c(O)c2cccc3c2n(c1=O)CC3 | 85.3% (inactive)
CCCCS(=O)(=O)Nc1ccc2cnn(C)c2c1 | 106% (inactive)
CCOc1ccc2cc(-c3nn(C(C)(C)C)c(N)c3C(N)=O)cnc2c1 | 98.2% (inactive)
Clc1ccc(CN2CCN(C3=NCCN3)CC2)cc1Cl | 122% (inactive)
Cc1ccc(C(=O)Nc2ccc(S(=O)(=O)O)c3cc(S(=O)(=O)O)cc(S(=O)(=O)O)c23)cc1NC(=O)c1cccc(NC(=O)Nc2cccc(C(=O)Nc3cc(C(=O)Nc4ccc(S(=O)(=O)O)c5cc(S(=O)(=O)O)cc(S(=O)(=O)O)c45)ccc3C)c2)c1 | 141% (inactive)
CS(=O)(=O)c1ccc(C(=O)N(CC2CCCO2)c2nc3ccccc3s2)cc1[N+](=O)[O-] (stereo not drawn) | 110% (inactive)

SMILES | percent growth
OCCc1ccc(Nc2nccc(-c3nnc4ccccn34)n2)cc1 | 88.7% (inactive)
CCCCc1ccc(NC(=O)Nc2ccc(O[C@H]3CCCC[C@@H]3N(C)c3ccccc3)c(F)c2)cc1 | 122% (inactive)
CCOc1ccc(-c2nc(NC(=O)CS(=O)(=O)c3ccccc3)sc2C)cc1 | 51.4% (inactive)
Nc1nccc2ccc(Oc3ccncc3)cc12 | 71.5% (inactive)
COC(=O)c1c(NC(=O)c2c(F)c(F)c(F)c(F)c2F)sc2c1CCCCC2 | 85.5% (inactive)
CN(C)CCNC(=O)N1CCCN(c2ncnc3cc(-c4ccccc4)sc23)CC1 | 64.5% (inactive)
CCOC(=O)c1cc(-c2csc(Nc3c(C)cc(C)cc3C)n2)on1 | 92.2% (inactive)
Cc1cc(Cl)ccc1NC(=O)CCc1ccc(S(=O)(=O)NCC(C)C)cc1 | 91.1% (inactive)
COc1ccc(-c2nc(-c3cccc(NC(=O)Cc4ccc(F)cc4)c3)no2)cc1OC | 95% (inactive)
CC(C)(C)c1cnc(NC(=O)c2ccccc2O)s1 | 99.3% (inactive)
C[C@H]1c2cccc(O)c2C(=O)C2=C(O)[C@]3(O)C(=O)C(C(N)=O)=C(O)[C@@H](N(C)C)[C@@H]3[C@@H](O)[C@@H]21 | 121% (inactive)
CCc1nc2ccc(C(=O)NCc3ccc4c(c3)OCO4)cn2c1N(C)Cc1cccs1 | 44% (inactive)
Cc1ccc2oc(-c3cc(NC(=O)Cc4ccccc4)ccc3Cl)nc2c1 | 96% (inactive)
CNc1snc(C)c1C(=O)NCCOc1ccc(OC)cc1 | 92.2% (inactive)
O=C(CCC1CCCCC1)Nc1cccc(-c2nnc(-c3ccco3)o2)c1 | 96.1% (inactive)
Clc1ccc(-n2cc(COc3ccnc4ccccc34)nn2)cc1 | 63% (inactive)
O=C(C1CCN(c2nnc(-n3cccc3)s2)CC1)N1CCC(Cc2ccccc2)CC1 | 108% (inactive)
CC(=O)NCC1CN(c2ccc(-c3ccc(CO)cc3)c(F)c2)C(=O)O1 (stereo not drawn) | 112% (inactive)
COc1cccc2c(C)nc(N=C(N)N)nc12 | 96.9% (inactive)
